According to PubChem BioAssay (Tox21):
“And” between values parts separate entries of the source, which are not always exact repeats. Equal entries are not always repeated. A number with no mark means an inactive call. Inconclusive results are not listed. A call without a number means that no potency is given here. The source made the active and inactive calls. The call rests on the fitted dose curve; in most records, active means well fitted curve in the direction sought with a large enough effect in the repeat runs; inconclusive means weak or mixed curves; inactive means no such curve, though single readings can be large; an effect the other way counts as inactive or inconclusive.

Assays:
[1] = Human pregnane X receptor (PXR) small molecule agonists, qHTS cell viability counter screen (AID 1346977); further: nearly all actives have a fitted effect of over 50% in size; further: potency means the concentration at half of the fitted maximal effect
How it was run: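 PXR-Luc HepG2 cells in medium with 5% charcoal-stripped FBS were pre-incubated 5hr, then exposed to compounds for 24hr at 37C. Viability was read in the same wells by CellTiter-Fluor fluorescence, reagent added after 23hr with a 1hr incubation.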

[2] = Caspase-3/7 induction in HepG2 cells by small molecules, qHTS assay (AID 1346978); further: nearly all actives have a fitted effect of over 15% in size
How it was run: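 Wild-type HepG2 cells (2,000/well) were settled 5 h at 37 C, 5% CO2, then exposed to compounds in DMSO for 17 h. Caspase-3/7 activity was read by luminescence 30 min after adding Caspase-Glo 3/7 reagent at room temperature.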

[3] = Caspase-3/7 induction in CHO-K1 cells by small molecules, qHTS cell viability counter screen (AID 1346979); further: nearly all actives have a fitted effect of over 35% in size; further: potency means the concentration at half of the fitted maximal effect
How it was run: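 Wild-type CHO-K1 cells were seeded at 1,500 per well, rested 5hr at 37 C, then exposed to compounds in DMSO. After 16hr, CellTiter-Fluor reagent was added and fluorescence read 1hr later as the viability measure.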

[4] = Caspase-3/7 induction in CHO-K1 cells by small molecules, qHTS assay (AID 1346980); further: nearly all actives have a fitted effect of over 15% in size
How it was run: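 Wild-type cells were seeded at 1,500 per well and settled 5 hr at 37 C, 5% CO2, then exposed to DMSO-dissolved compounds for 17 hr. Caspase-Glo 3/7 reagent was added, and luminescence was read after 30min at room temperature.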

[5] = target: Nuclear receptor subfamily 1 group I member 2 (Homo sapiens) (UniProt O75469); assay: Human pregnane X receptor (PXR) small molecule agonists, qHTS assay (AID 1346982); further: nearly all actives have a fitted effect of over 35% in size; further: potency means the concentration at half of the fitted maximal effect
Chain of Nuclear receptor subfamily 1 group I member 2 (Homo sapiens) (O75469 whole entry, looked up): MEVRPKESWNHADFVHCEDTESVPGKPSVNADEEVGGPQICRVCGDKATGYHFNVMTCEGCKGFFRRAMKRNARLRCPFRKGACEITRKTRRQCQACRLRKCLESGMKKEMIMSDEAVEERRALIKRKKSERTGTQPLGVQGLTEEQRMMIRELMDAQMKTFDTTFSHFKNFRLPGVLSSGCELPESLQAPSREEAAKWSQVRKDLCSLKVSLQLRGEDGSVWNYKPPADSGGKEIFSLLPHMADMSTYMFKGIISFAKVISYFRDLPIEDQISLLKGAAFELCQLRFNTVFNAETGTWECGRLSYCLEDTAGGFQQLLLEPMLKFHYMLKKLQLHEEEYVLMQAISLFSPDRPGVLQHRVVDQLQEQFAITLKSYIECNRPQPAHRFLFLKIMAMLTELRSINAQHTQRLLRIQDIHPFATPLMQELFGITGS
How it was run: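 Luminescence (ONE-Glo, 30 min RT) after 24 hr compound exposure of PXR-Luc HepG2 cells; cells rested 5 hr post-plating in 5% charcoal-stripped FBS medium.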

[6] = target: Cytochrome P450 2D6 (Homo sapiens) (UniProt P10635); assay: Cytochrome P450 Family 2 Subfamily D Member 6 (CYP2D6) small molecule antagonists: luciferase reporter qHTS assay (AID 1671196); further: nearly all actives have a fitted effect of over 50% in size; further: potency means the concentration at half of the fitted maximal effect
Chain of Cytochrome P450 2D6 (Homo sapiens) (P10635 whole entry, looked up): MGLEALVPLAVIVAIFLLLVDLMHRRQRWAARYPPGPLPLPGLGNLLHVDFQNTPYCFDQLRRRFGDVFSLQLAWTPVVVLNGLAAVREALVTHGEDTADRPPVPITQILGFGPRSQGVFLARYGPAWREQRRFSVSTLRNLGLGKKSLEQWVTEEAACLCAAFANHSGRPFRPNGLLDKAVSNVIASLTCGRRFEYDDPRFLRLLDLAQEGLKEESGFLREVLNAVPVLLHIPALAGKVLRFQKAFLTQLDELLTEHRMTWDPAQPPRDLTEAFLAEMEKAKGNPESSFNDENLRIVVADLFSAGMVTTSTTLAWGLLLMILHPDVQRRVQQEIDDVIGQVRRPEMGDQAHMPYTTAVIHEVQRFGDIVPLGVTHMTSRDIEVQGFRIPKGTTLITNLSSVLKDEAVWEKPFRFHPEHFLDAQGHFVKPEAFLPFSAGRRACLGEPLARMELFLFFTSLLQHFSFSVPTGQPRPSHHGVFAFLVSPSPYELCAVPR
How it was run: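 Inhibition of CYP2D6 was gauged by loss of luminescence, since light produced tracks the luciferin generated from a proluciferin substrate. A 10 min room-temperature preincubation preceded 1 h NADPH-supported turnover.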

[7] = Caspase-3/7 induction in HepG2 cells by small molecules, qHTS cell viability counter screen (AID 1346981); further: nearly all actives have a fitted effect of over 30% in size; further: potency means the concentration at half of the fitted maximal effect
How it was run: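 Counter screen for cytotoxicity: HepG2 exposed 16 hr to compounds, then CellTiter-Fluor viability signal (fluorescence, 1 hr reagent incubation).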

[8] = target: Nuclear receptor subfamily 1 group I member 2 (Rattus norvegicus) (UniProt Q9R1A7); assay: Rat pregnane X receptor (rPXR) activation by small molecules, qHTS assay (AID 1346983); conditions: rPXR luciferase reporter cells, One-Glo luminescence, 24 h; max activation: hits give high values; further: nearly all actives have a fitted effect of over 20% in size
Chain of Nuclear receptor subfamily 1 group I member 2 (Rattus norvegicus) (Q9R1A7 whole entry, looked up): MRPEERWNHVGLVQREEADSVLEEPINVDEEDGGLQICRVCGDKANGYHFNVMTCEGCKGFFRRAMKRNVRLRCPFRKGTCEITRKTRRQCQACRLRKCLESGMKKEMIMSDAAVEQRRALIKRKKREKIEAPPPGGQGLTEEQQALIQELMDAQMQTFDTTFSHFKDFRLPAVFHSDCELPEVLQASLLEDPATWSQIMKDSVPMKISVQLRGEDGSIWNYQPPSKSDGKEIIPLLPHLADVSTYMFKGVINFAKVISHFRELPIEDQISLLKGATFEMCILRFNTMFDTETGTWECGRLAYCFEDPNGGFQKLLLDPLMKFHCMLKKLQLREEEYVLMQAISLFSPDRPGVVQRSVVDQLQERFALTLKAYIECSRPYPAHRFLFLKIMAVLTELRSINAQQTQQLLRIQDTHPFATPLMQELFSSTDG
How it was run: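 Cell-based rPXR luciferase reporter assay, 2,000 cells per well, rested 5hr at 37 C before compound addition in DMSO, then 24 hr at 37 C. One-Glo reagent was added and luminescence read after 30 min at room temperature.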

[9] = target: Nuclear receptor subfamily 1 group I member 2 (Homo sapiens) (UniProt O75469); assay: CYP3A4 induction through human pregnane X receptor (PXR) by small molecules, qHTS assay (AID 1346984); further: nearly all actives have a fitted effect of over 40% in size
How it was run: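 DPX-2 reporter cells; 24h cpd, 37C; Luciferin-IPA 3uM final x3h; One-Glo 30 min RT; lumi read.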

[10] = target: Nuclear receptor subfamily 1 group I member 2 (Homo sapiens) (UniProt O75469); assay: Human pregnane X receptor (PXR) activation by small molecules, qHTS assay (AID 1346985); further: nearly all actives have a fitted effect of over 40% in size; further: potency means the concentration at half of the fitted maximal effect
How it was run: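 DPX-2 cells (HepG2 co-transfected with a PXR response element and a CYP3A4-promoter luciferase construct) were seeded at 2,000 per well, rested 5 hr at 37C, then exposed to DMSO-dissolved compounds for 24 hr. Activation was read as luciferase luminescence.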

SMILES | Potency [1] | outcome [2] | Potency [3] | Potency [4] | Potency [5] | Potency [6] | Potency [7] | max activation [8] [%] | Potency [9] | Potency [10]
Oc1ccc2c(c1)OCO2 | inactive | inactive | inactive | inactive | inactive | 39.6 µM (active) |  |  |  | 
O=C(O)c1cccc(N(Cc2cccnc2)c2ccc(OC(F)F)c(OC(F)F)c2)c1 | inactive | inactive | 68.6 µM (active) | inactive | 43.3 µM (active) |  |  |  |  | 
CC(=O)CC(=O)c1ccccc1 | inactive | inactive | inactive |  |  |  | inactive |  |  | 
CCOC(=O)CC(C)C | inactive | inactive | inactive | inactive | inactive | inactive |  |  |  | 
CCCCOCCOCCOCCOCCO | inactive | inactive | inactive |  | inactive |  | inactive |  |  | 
CC(C)NCC(O)c1cc(O)cc(O)c1 (stereo not given) | inactive | inactive | inactive |  | inactive | inactive | inactive | -6.91 | inactive | inactive
CC(C(=O)O)c1ccc(-c2ccccc2)c(F)c1 (stereo not given) | inactive | inactive | inactive | inactive |  |  |  | -4.66 | inactive | inactive
O=C(O)C1CCC(C(=O)O)CC1 (stereo not given) | inactive | inactive | inactive | inactive | inactive |  |  |  |  | 
NC(N)=NN=C(/C=C/c1ccc([N+](=O)[O-])o1)/C=C/c1ccc([N+](=O)[O-])o1 | 6.68 µM (active) | inactive | 5.31 µM (active) |  | 2.66 µM (active) | 15.5 µM (active) | 8.41 µM (active) | -21.7 | inactive | inactive
N=C(N=C(N)N)N1CCOCC1 | inactive | inactive | inactive | inactive | inactive | inactive |  | -1.18 | inactive | inactive
CCN(CC)CCOC(=O)C1(c2ccccc2)CCCC1 | inactive | inactive | inactive | inactive |  | 1.38 µM (active) |  | 1.06 | inactive | 
CCCCCCCCCCCCCCCC(=O)OC/C=C(C)/C=C/C=C(C)/C=C/C1=C(C)CCCC1(C)C | inactive | inactive | inactive | inactive | 24.3 µM (active) | inactive |  |  |  | 
O=[N+]([O-])c1cc[n+]([O-])cc1 | 54.5 µM (active) | inactive | 38.6 µM (active) | inactive |  | 35.6 µM (active) |  |  |  | 
C=CC(C)(CCC=C(C)C)OC(=O)c1ccccc1 (stereo not given) | inactive | inactive | inactive | inactive |  | inactive |  |  |  | 
N[C@H]1C(O)O[C@H](CO)[C@H](O)[C@@H]1O (stereo not given in full) | inactive | inactive | inactive | inactive |  | inactive |  |  |  | 
CCCCCC(CO)CCC (stereo not given) | inactive | inactive | inactive | inactive | inactive | inactive |  |  |  | 
CCCCCCc1ccc(N)cc1 | inactive | inactive | inactive | inactive | 30.6 µM (active) |  |  |  |  | 

SMILES | Potency [1] | outcome [2] | Potency [3] | Potency [4] | Potency [5] | Potency [6] | Potency [7] | max activation [8] [%] | Potency [9] | Potency [10]
CC(=O)c1c(C)c([N+](=O)[O-])c(C(C)(C)C)c([N+](=O)[O-])c1C | inactive | inactive | inactive | inactive | 48.6 µM (active) | inactive |  |  |  | 
Cc1cc(CC(=O)O)c(C)n1-c1ccc(Cl)cc1 | inactive | inactive | inactive | inactive |  |  |  | 0.177 | inactive | inactive
O=C(NS(=O)(=O)/C=C/c1cccs1)c1ccc(F)cc1Br | inactive | inactive | inactive | inactive |  | inactive |  |  |  | 
Cc1ccccn1 | inactive | inactive | inactive | inactive |  |  |  | -5.22 |  | 
Cc1ccc2c(ccc3ccccc32)c1 | inactive | inactive | inactive |  | 54.6 µM (active) |  | inactive |  |  | 
CCCCCCCCCC=O | inactive | inactive | inactive | inactive | inactive | inactive |  |  |  | 
CC(C)c1ccc2c(C(C)C)cc(C(C)C)c(S(=O)(=O)O)c2c1 | inactive | inactive | inactive | inactive | 25.2 µM (active) | inactive |  |  |  | 
O=c1c2ccccc2nnn1CCl | inactive | inactive | inactive | inactive |  | 14.2 µM (active) | inactive |  |  | 
CCC(=O)OC(C)(C)C1CC=C(C)CC1 (stereo not given) | inactive | inactive | inactive | inactive | inactive |  |  |  |  | 
CC(=O)NCCCS(=O)(=O)O | inactive | inactive | inactive |  | inactive | inactive | inactive | -4.66 | inactive | inactive
Cn1sccc1=O | inactive | inactive | 30.6 µM (active) and 43.3 µM (active) | inactive |  | inactive |  |  |  | 
CC1=CCC(C(C)C)C=C1 (stereo not given) | inactive | inactive | inactive | inactive | 30.6 µM (active) | 71 µM (active) |  |  |  | 
C#CCOC(=O)[C@@H](C)Oc1ccc(Oc2ncc(Cl)cc2F)cc1 | inactive | inactive | inactive |  |  |  | inactive |  |  | 
COCCCCCCCCOCCC[Si](C)(O[Si](C)(C)C)O[Si](C)(C)C | 30.6 µM (active) | inactive | 13.7 µM (active) |  | 12.2 µM (active) | inactive |  |  |  | 
Nc1nc(N)c(-c2ccccc2)s1 | inactive | inactive |  | inactive | inactive | inactive | inactive | -3.93 | inactive | inactive
COc1ccc2[nH]c(S(=O)Cc3ncc(C)c(OC)c3C)nc2n1 (stereo not given) | inactive | inactive |  | inactive | 18.8 µM (active) |  | inactive |  | inactive | 25.1 µM (active)
